Pf Dd2 growth – Plasmodium falciparum Dd2 growth inhibition; P. falciparum Dd2 growth, SYBR Green, 72 h; Potency, µM (series often up to 28.9 µM), without a hit: top-dose activity, negative = inhibition, actives largely listed as inhibitors; 120,000 tested, 4.3% active; active = well fitted inhibition curve with a large enough effect;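 also: plate controls were DMSO vehicle for no effect and reference drug for full effect; nearly all actives have a fitted effect of over 65% in size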
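Readout: SYBR Green fluorescence, 485 nm excitation, 535 nm emission, after ~16 h lysis at 37C. Before that, Dd2-infected red cells (2.5% hematocrit) grew 72 h with compound, 29 uM top final concentration.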
The depositor's hits bear a star; i = inactive; [ ] = remark or other dose. The sample as a whole holds a higher share of hits than the screen did. Potency is read from the fitted curve at half-maximal effect.

SMILES	Pf Dd2 growth
CCc1nncn1C1CCN(S(=O)(=O)c2ccc(F)c(Cl)c2)CC1	i
O=C1Nc2ccccc2CC12CCN(Cc1ccc(OC(F)(F)F)cc1)C2 (stereo not given)	11µM*
CN1CCCCCCN(Cc2ccc3[nH]ccc3c2)[C@H]2CCC[C@H]2C1=O	2µM*
O=S1(=O)N(Cc2ccccc2)CCCN1Cc1cccc(Cl)c1	9%
CCN(CC)C[C@H]1CN2CC[C@H]1C[C@@H]2CNS(=O)(=O)c1ccccc1	i
CCn1ccc(C(=O)N2CC[C@@H]3COCCN(Cc4ccncc4)[C@@H]3C2)n1	i
CC(Cn1cncn1)NC(=O)c1cccc(S(=O)(=O)N2CCOCC2)c1 (stereo not given)	2%
O=C(NCc1ccc2c(c1)OCO2)C1CCc2sc(C(=O)N3CCCCCC3)cc2C1 (stereo not given)	i
COCCN1C(=O)c2ccccc2C(C(=O)Nc2ccc(C(N)=O)cc2)C12CCCCC2 (stereo not given)	-5%
COCCNC(=O)c1coc(COc2ccc3c(c2)C(c2cccc(F)c2)N(C(=O)C(C)C)CC3)n1 (stereo not given)	-10%
O=S(=O)(c1cccs1)N1C[C@@H](c2ccc(F)cc2)[C@@H]2[C@H]1C1CCN2CC1	5.6µM*
CC(C)(C)OC(=O)N1CCC(c2c(C(=O)N3CCN(C(=O)c4ccco4)CC3)cnn2-c2ccc(Cl)cc2)CC1	104%[5.79 µM]
C=CCNC(=O)N[C@H]1CCN(C(=O)CSC)[C@@H]1C(=O)N[C@H](Cc1c[nH]c2ccccc12)C(N)=O	34%
O=C(O)c1ccc2nc(-c3cc4cc(F)ccc4oc3=O)[nH]c2c1	-1%
CC(C)CN1C(=O)c2cccn2CC1CNC(=O)c1cccc(F)c1 (stereo not given)	-24%
COc1ccc(-c2cc([C@H]3CN4CC[C@H]3C[C@@H]4CNS(=O)(=O)c3ccccc3)n(C)n2)cc1	i
CNC(=O)[C@@H]1CN(C(=O)c2cccc(OC(F)(F)F)c2)C[C@H]1CO	4%
CC(=O)NC[C@H]1C[C@@H]2CCN1C[C@@H]2c1cc(-c2ccccc2)nc(C)n1	i
COc1cc(C2c3c(oc4ccc(C)cc4c3=O)C(=O)N2Cc2ccc(F)cc2)ccc1O (stereo not given)	-5%
O=C(CC1CCN(C(=O)c2cc(F)ccc2F)C1)NC1CC1 (stereo not given)	28%
CCc1ccc2nc(N(Cc3cccnc3)C(=O)c3cccs3)sc2c1	3.2µM*
Cc1cnc(-c2ccccc2)n1C1CCCNC1 (stereo not given)	6.3µM*
O=C1NCCCCCN(S(=O)(=O)c2cccs2)[C@H]2CCCC[C@@H]12	-10%
O=C1c2c(nc(COc3ccc4c(c3)OCO4)n2Cc2ccccc2)NCCN1Cc1ccccc1	i
COCC(=O)N1CCN(C)CC1C(=O)N1CCc2nc[nH]c2C1 (stereo not given)	-1%
SMILES	Pf Dd2 growth
CCc1ccc(N2CC(c3noc(Cc4ccccc4F)n3)CC2=O)cc1 (stereo not given)	-6%
O=C(CC1CCCN(c2cnn(CC3CC3)c(=O)c2)C1)NCc1cccs1 (stereo not given)	-23%
Cc1ccc(NC(=O)c2ccc(-c3cccc(Cl)c3C)o2)cc1	20%
CCC(C)NC(=O)C1COC2(CCN(C(=O)Cc3ccccc3)CC2)N1C(=O)c1cccc(C)c1 (stereo not given)	i
COc1ccc(NC(=O)N2CCc3c(C(=O)NCCN4CCCCCC4)cccc32)cc1	2.8µM*
C=C[C@H]1CN2CC[C@H]1C[C@@H]2CNC(=O)c1ccc(-c2ccccc2)cc1	-25%[44.1 µM]
O=C(c1cccc(F)c1)N1CCCC(Cc2noc(-c3ccncc3)n2)C1 (stereo not given)	9%
CCOc1ccc(C(=O)c2cn(CC(=O)Nc3ccc(Cl)cc3)c3cc4c(cc3c2=O)OCO4)cc1	-9%
Cc1ccc(CC2CCOC3(CCN(C(=O)c4cccc(C#N)c4)CC3)C2)cc1 (stereo not given)	i
O=S(=O)(c1cccc(F)c1)N1CCC(OC2CCN(Cc3ccccc3)CC2)CC1	2.8µM*
Cc1cccc(CN2CCCCCCN(C)C(=O)[C@@H]3CCC[C@@H]32)c1	2.5µM*
CCOc1nccnc1NC1CCN(S(=O)(=O)C2CC2)CC1	46%[5.79 µM]
C#C[C@H]1CN2CC[C@H]1C[C@@H]2CNS(=O)(=O)Cc1ccccc1	7.1µM*
O=C(Cn1ccn2nc(-c3ccccc3)c(CO)c2c1=O)N1CCN(c2ccccc2F)CC1	-1%
CCc1ccc(NC(=O)Cn2c(N3CCN(c4ccccc4)CC3)nc(C)cc2=O)cc1	i
Cc1nc(-c2ccccc2)cc([C@H]2CN3CC[C@H]2C[C@@H]3CNC(=O)C2CCC2)n1	i
O=C(CCc1ccccc1)N1CCNc2cnc(Nc3cccc(C(F)(F)F)c3)nc2C1	-22%
O=C(CC[C@H]1NC(=O)c2ccccc2NC1=O)NCCCc1nnc2ccccn12	-13%
CCOc1ccccc1CN1CCC2(CC1)Cc1ccccc1CNC2=O	-13%
COc1cccc(CNC(=O)Cn2ccn3nc4c(c3c2=O)CCCCC4)c1OC	i
CCCN(Cc1nccn1C)C(=O)c1cccc(C2CCNC2)c1 (stereo not given)	15%
Cc1cccc(NC(=O)CC2CCCN(c3cnn(C)c(=O)c3)C2)c1 (stereo not given)	i
Cc1nc(-c2ccc(N(C)C)cc2)cc([C@H]2CN3CC[C@H]2C[C@@H]3COC(=O)NC(C)C)n1	-4%
COc1cccc(CCN2CC[C@H]3CN(C(=O)Nc4ccc(F)cc4)CC[C@H]3CC2=O)c1OC	i
CCc1cccc(C)c1NC(=O)C1CCN(S(=O)(=O)c2cccc3nonc23)CC1	14%
SMILES	Pf Dd2 growth
CCOC(=O)c1c(C)sc(-c2c(-c3cc(C)ccc3C)[nH]c3c2c(=O)n(C)c(=O)n3C)c1O	10µM*
COCCNC(=O)C(NC(=O)c1ccc(OC)cc1)C1CCN(C(=O)c2cccc(C)c2)CC1 (stereo not given)	i
CSc1ccc(/C=C/c2nc3ccccc3n2S(=O)(=O)c2cccc(Cl)c2)cc1	i
Cc1ccc(C)c(N2CCN(CCCNC(=O)c3cnn(-c4cccc(Cl)c4)c3C3CCN(C(=O)OC(C)(C)C)CC3)CC2)c1	1.4µM*
COc1ccc(OC)c([S+](=O)([O-])c2nnn3c2nc(NCc2ccncc2)c2ccccc23)c1	-13%
CN(Cc1ccccc1)Cc1cn(C[C@H]2O[C@@H](CC(=O)N3CCCC3)[C@H](O)[C@@H]2O)nn1	12%[44.1 µM]
O=C(Cc1c(F)cccc1Cl)N1CCc2n[nH]c(=O)n2CC1	32%
CCOCC(=O)N1CCC2(CC1)CC(c1ccccc1)C(=O)N2C (stereo not given)	-12%
COc1ccc(C)cc1-c1ccc(COc2ccc3c(cnn3CCC(=O)O)c2)cc1	i
CCn1ccc2oc(C)c(C(=O)N3CCN(c4ccccc4Cl)CC3)c2c1=O	i
O=C(N1CCCCC1)N1CCCC1c1nnc2n1CCNC2 (stereo not given)	-6%
O=C1[C@@H]2C[C@@H](O)CN2C2(CN(Cc3cccc(OC(F)(F)F)c3)C2)C(=O)N1Cc1ccccc1F	i
Cc1nc(-c2ccc(N(C)C)cc2)cc([C@H]2CN3CC[C@H]2C[C@@H]3COC(=O)Nc2ccc(C(C)C)cc2)n1	4µM*
C#C[C@H]1CN2CC[C@H]1C[C@@H]2COC(=O)Nc1ccc(OC(F)(F)F)cc1	11µM*
C#C[C@H]1CN2CC[C@H]1C[C@@H]2CNS(=O)(=O)c1ccc(OC)cc1	3.2µM*
Cc1cc(C)n(CCNC(=O)c2ccc3c(c2)[nH]c(=O)n3C2CCC(O)CC2)n1 (stereo not given)	-8%
Cc1cccnc1NC(=O)C1c2ccccc2C(=O)N(Cc2ccccc2)C12CCCC2 (stereo not given)	-29%
CN(C)CCCNC(=O)c1cc2c(n1C)CCN(Cc1ccc(F)cc1)C2	-20%
C#C[C@H]1CN2CC[C@H]1C[C@@H]2CNC(=O)Nc1cccc(SC)c1	i

Screening data: PubChem BioAssay, National Center for Advancing Translational Sciences (NCATS)
